Laboratory results published in PubChem BioAssay (EPA / NIEHS).
Inconclusive results are not listed. More than one record can exist for a structure, and the calls need not agree. Activity calls are given as the source filed them. The calls were made as follows, unless noted: active = hit-call score of the fitted dose curve at least 0.9, where 1 is the maximum; inconclusive = response in the unintended direction; inactive = score below 0.9.

How the values were obtained:
[1] = ATG_ERE_CIS: Attagene CIS-FACTORIAL HepG2 Assay for Estrogen Response Element (ERE) (AID 2282940; active = hit-call score of the fitted dose curve at least 0.9, where 1 is the maximum; inactive = score below 0.9); conditions: HepG2 ERE cis-reporter, Attagene RNA transcript; actives raise or lower the signal
In short: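 HepG2, transient cis-reporter units, 24 h exposure. RNA isolated, oligo(dT) RT, reporter-specific PCR, FAM extension, HpaI cut, CE detection. Gain/loss-of-signal vs DMSO.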

[2] = target: Steroid hormone receptor ERR1 (Homo sapiens) (UniProt P11474); assay: ATG_ERRa_TRANS: Attagene TRANS-FACTORIAL HepG2 Assay for human Estrogen-Related Receptor alpha (ERRa) (AID 2282971); conditions: HepG2 Attagene TRANS reporter, ERRa transactivation
In short: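 HepG2 cells transiently transfected with GAL4-UAS reporter units and chimeric NR-Gal4 constructs; after 24 hour compound incubation, reporter mRNA quantified by RT-PCR, fluorescent labelling and capillary electrophoresis, gain of signal versus DMSO.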

[3] = target: human Retinoic Acid Receptor beta (RARb), RARB (gene 5915) (UniProt P10826); assay: ATG_RARb_TRANS: Attagene TRANS-FACTORIAL HepG2 Assay for human Retinoic Acid Receptor beta (AID 2283004)
In short: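 HepG2 cells were transiently transfected with GAL4-UAS reporter units that report activity of exogenous chimeric NR-Gal4 proteins, then exposed to compound for 24 h. Reporter mRNA was quantified by RT-PCR with capillary electrophoresis fluorescence, as gain of signal over DMSO.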

[4] = target: human Retinoic Acid Receptor gamma (RARg), RARG (gene 5916) (UniProt P13631); assay: ATG_RARg_TRANS: Attagene TRANS-FACTORIAL HepG2 Assay for human Retinoic Acid Receptor gamma (RARg) (AID 2283009);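 as to AC50: AC50 is for reporter induction above DMSO meaning RARg activation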
In short: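 HepG2 cells transiently transfected with multiplexed reporter units expressing chimeric RARg-GAL4 and GAL4-UAS-driven reporters; 24 h compound exposure. Reporter mRNA quantified by RT-PCR with fluorescent labelling and capillary electrophoresis; gain-of-signal fitted relative to DMSO baseline.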

[5] = read-out: Interleukin-8 (IL8), CXCL8 (gene 3576); assay: BSK_3C_IL8: BioMAP Diversity Plus: 3C Assay for Interleukin-8 (IL8) Biomarker Activity (AID 2283020; active = hit-call score of the fitted dose curve at least 0.9, where 1 is the maximum; inactive = score below 0.9); conditions: primary human endothelial cells (HUVEC); actives raise or lower the signal
In short: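 Primary human umbilical vein endothelial cells (3C system) were exposed to test chemical for 24 h, then IL-8 was quantified by ELISA. Responses were fitted bidirectionally against DMSO vehicle as baseline.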

[6] = read-out: Pselectin, SELP (gene 6403); assay: BSK_4H_Pselectin: BioMAP Diversity Plus: 4H Assay for Pselectin Biomarker Activity (AID 2283026; active = hit-call score of the fitted dose curve at least 0.9, where 1 is the maximum; inactive = score below 0.9); conditions: primary human endothelial cells (HUVEC); actives raise or lower the signal
In short: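 Primary human umbilical vein endothelial cells were exposed to test chemical for 24 h, then cell-surface P-selectin was quantified by ELISA. Activity was fitted bidirectionally against DMSO as negative control and baseline.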

[7] = read-out: Macrophage colony-stimulating factor (MCSF), CSF1 (gene 1435); assay: BSK_CASM3C_MCSF: BioMAP Diversity Plus: CASM3C Assay for Macrophage colony-stimulating factor (MCSF) Biomarker Activity (AID 2283044; active = hit-call score of the fitted dose curve at least 0.9, where 1 is the maximum; inactive = score below 0.9;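 also: M-CSF protein amount quantified by ELISA after 24 h exposure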); conditions: primary human coronary artery smooth muscle cells; actives raise or lower the signal
[8] = read-out: Low-density lipoprotein receptor (LDLR), LDLR (gene 3949); assay: BSK_CASM3C_LDLR: BioMAP Diversity Plus: CASM3C Assay for Low-density lipoprotein receptor (LDLR) Biomarker Activity (AID 2283045; active = hit-call score of the fitted dose curve at least 0.9, where 1 is the maximum; inactive = score below 0.9;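 also: LDLR protein level on the cell surface quantified by ELISA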); conditions: primary human coronary artery smooth muscle cells; actives raise or lower the signal
[9] = read-out: Monokine induced gamma interferon (MIG), CXCL9 (gene 4283); assay: BSK_CASM3C_MIG: BioMAP Diversity Plus: CASM3C Assay for Monokine induced gamma interferon (MIG) Biomarker Activity (AID 2283048; active = hit-call score of the fitted dose curve at least 0.9, where 1 is the maximum; inactive = score below 0.9;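 also: MIG protein level measured by ELISA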); conditions: primary human coronary artery smooth muscle cells; actives raise or lower the signal
[10] = read-out: serum amyloid A (SAA), SAA1 (gene 6288); assay: BSK_CASM3C_SAA: BioMAP Diversity Plus: CASM3C Assay for serum amyloid A (SAA) Biomarker Activity (AID 2283049; active = hit-call score of the fitted dose curve at least 0.9, where 1 is the maximum; inactive = score below 0.9;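 also: SAA protein level quantified by ELISA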); conditions: primary human coronary artery smooth muscle cells; actives raise or lower the signal
[11] = CCTE_Harrill_HTTr_CellCount_MCF7: CCTE's Cell Proliferation Assessment for the High-Throughput Transcriptomics (HTTr) Platform, Harrill Lab (AID 2284012);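 also: cells exposed to compound for six hours; intended direction is loss of nuclei count meaning fewer cells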
In short: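 MCF-7 cells were exposed for 6 h to an eight-point dilution series; Hoechst-labeled nuclei were counted by high content imaging. Curves were fitted bidirectionally against DMSO as negative control and baseline, with signal loss indicating reduced cell count.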

[12] = ACEA_ER_AUC_viability: ACEA Biosciences xCELLigence Real-Time Cell Analysis on Estrogen Receptor Agonism for Viability (AID 2283782);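 also: continuous compound exposure with impedance area under curve over 80 h; hit means loss of impedance signal meaning reduced cell growth or viability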
In short: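 T-47D human breast cells in phenol red-free RPMI1640 with 10% charcoal-stripped FBS were dosed with an 8-point 1:4 dilution series from 100 uM top final concentration, in duplicate. Impedance-based growth was followed for 80 h; AUC analysed versus DMSO.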

[13] = target: Estrogen receptor beta (Homo sapiens) (UniProt Q92731); assay: OT_ER_ERbERb_0480: Odyssey Thera (OT) 8-hour HEK293T Protein-Complementation Assay for Estrogen Receptor-beta/-beta Homodimer (AID 2283357);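 also: active means signal gain over DMSO baseline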
In short: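 Readout: increase in mean fluorescence intensity (nucleus for agonists; nucleus plus cytoplasm for antagonists) relative to DMSO, from a reporter-fragment complementation of human ER-beta LBD homodimer in HEK293T cells dosed 8 hours.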

[14] = target: Estrogen receptor beta (Homo sapiens) (UniProt Q92731); assay: OT_ER_ERbERb_1440: Odyssey Thera (OT) 24-hour HEK293T Protein-Complementation Assay for Estrogen Receptor-beta/-beta Homodimer (AID 2283380);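 also: fluorescence gain from ER beta LBD homodimer complementation read by laser scanning cytometry; scored as signal increase over DMSO baseline for both agonists and antagonists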
In short: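 HEK293T cells stably expressing human ER-beta LBD (aa 310-547) PCA homodimer pair, dosed 24 h; formaldehyde-fixed, Draq5-stained. Readout: increase in nuclear (agonist) or nuclear plus cytoplasmic (antagonist) fluorescence intensity versus DMSO, gain-of-signal fitting.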

[15] = target: Retinoic acid receptor RXR-alpha (Homo sapiens) (UniProt P19793); assay: OT_NURR1_NURR1RXRa_0480: Odyssey Thera (OT) 8-hour HEK293T Protein Complementation Assay for Nurr1/retinoid X receptor (RXR) (AID 2283385)
In short: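 HEK293T cells expressing Nurr1 and RXRα fused to reporter fragments were dosed with compound for 8 hours. Complex formation was read as fluorescence intensity and analysed as gain of signal against DMSO as baseline.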

[16] = target: Retinoic acid receptor RXR-alpha (Homo sapiens) (UniProt P19793); assay: OT_NURR1_NURR1RXRa_1440: Odyssey Thera (OT) 24-hour HEK293T Protein Complementation Assay for Nurr1/retinoid X receptor (RXR) (AID 2283386)
In short: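 HEK293T cells were dosed with compound and read 24 h later by fluorescence intensity in a protein-fragment complementation format, where Nurr1–RXRα interaction reconstitutes a split reporter. Activity was fitted as gain of signal relative to DMSO baseline.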

[17] = target: Peroxisome proliferator-activated receptor gamma (Homo sapiens) (UniProt P37231); assay: OT_PPARg_PPARgSRC1_0480: Odyssey Thera (OT) 8-hour Protein-Complementation Assay for Peroxisome Proliferator-activated Receptor Gamma / SRC-1 Co-activator (AID 2283387)
In short: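 Split-YFP (IFP1/IFP2) PPARg/SRC-1 reporter, HEK293T, 37 °C, 5% CO2; 8 h compound; formaldehyde fix + Draq5; high-content imaging, N/C ratio, ≥350 cells/image, positive direction vs DMSO.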

[18] = target: Peroxisome proliferator-activated receptor gamma (Homo sapiens) (UniProt P37231); assay: OT_PPARg_PPARgSRC1_1440: Odyssey Thera (OT) 24-hour Protein-Complementation Assay for Peroxisome Proliferator-activated Receptor Gamma/ SRC-1 Co-activator (AID 2283388)
In short: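 HEK293T transiently transfected with PPARg/SRC-1 split-Venus YFP fusions 48 h before dosing, then treated 24 h at 37C. Fixed cells imaged; nuclear/cytoplasmic 488 nm fluorescence ratio, gain of signal versus DMSO.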

[19] = ACEA_AR_agonist_AUC_viability: ACEA Biosciences xCELLigence Real-Time Cell Analysis on Androgen Receptor Agonism for Viability (AID 2283775);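 as to AC50: viability read 80 hours after compound addition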
In short: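 Read-out is area under the impedance curve at 80 h post-dose in 22Rv1 cells, with DMSO as baseline and signal loss taken as reduced viability. Compounds ran in duplicate from 100 uM final.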

[20] = ACEA_AR_antagonist_AUC_viability: ACEA Biosciences xCELLigence Real-Time Cell Analysis on Androgen Receptor Antagonism for Viability (AID 2283776);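 also: 22Rv1 human prostate cancer cells growing on impedance electrode plates; area under impedance growth curve at 80 h after dosing as viability; hits lower the growth signal relative to DMSO meaning cytotoxicity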
In short: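 Viability endpoint from label-free cell-index monitoring: 22Rv1 cultures treated with an eight-point 1:4 dilution series starting at 100 uM final, AUC at 80 h fitted against DMSO.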

Measured: AC50

human Retinoic Acid Receptor gamma (RARg), RARG (gene 5916), sequence (P13631 whole entry, looked up, the tested form may be a part): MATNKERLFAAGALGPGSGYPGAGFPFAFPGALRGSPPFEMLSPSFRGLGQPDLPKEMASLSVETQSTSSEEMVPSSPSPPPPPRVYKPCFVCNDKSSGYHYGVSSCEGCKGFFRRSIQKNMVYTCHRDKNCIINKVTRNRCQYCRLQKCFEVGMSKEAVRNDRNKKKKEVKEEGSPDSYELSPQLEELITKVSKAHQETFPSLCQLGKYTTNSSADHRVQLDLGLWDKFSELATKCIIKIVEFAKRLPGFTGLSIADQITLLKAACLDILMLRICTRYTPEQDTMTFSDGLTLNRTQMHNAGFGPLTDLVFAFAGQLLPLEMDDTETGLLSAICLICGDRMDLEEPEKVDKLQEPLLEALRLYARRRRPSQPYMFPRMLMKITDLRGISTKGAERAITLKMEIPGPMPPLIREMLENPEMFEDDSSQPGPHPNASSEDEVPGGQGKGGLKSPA
Estrogen receptor beta (Homo sapiens), sequence (Q92731 whole entry, looked up, the tested form may be a part): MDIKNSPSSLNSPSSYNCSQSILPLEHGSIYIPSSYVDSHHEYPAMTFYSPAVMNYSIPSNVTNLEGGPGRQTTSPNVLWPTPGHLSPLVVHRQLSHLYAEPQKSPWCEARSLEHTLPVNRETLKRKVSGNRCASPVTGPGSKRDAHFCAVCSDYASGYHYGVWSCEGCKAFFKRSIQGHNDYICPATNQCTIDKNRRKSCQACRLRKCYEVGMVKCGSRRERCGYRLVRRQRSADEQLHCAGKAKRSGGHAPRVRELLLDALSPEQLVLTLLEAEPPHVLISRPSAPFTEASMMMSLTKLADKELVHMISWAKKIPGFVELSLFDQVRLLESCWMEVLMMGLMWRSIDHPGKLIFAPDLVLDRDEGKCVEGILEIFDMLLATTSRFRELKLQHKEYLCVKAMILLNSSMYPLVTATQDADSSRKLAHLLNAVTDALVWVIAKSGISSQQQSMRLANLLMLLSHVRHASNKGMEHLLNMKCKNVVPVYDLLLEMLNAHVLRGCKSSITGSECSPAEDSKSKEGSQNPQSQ
Retinoic acid receptor RXR-alpha (Homo sapiens), sequence (P19793 whole entry, looked up, the tested form may be a part): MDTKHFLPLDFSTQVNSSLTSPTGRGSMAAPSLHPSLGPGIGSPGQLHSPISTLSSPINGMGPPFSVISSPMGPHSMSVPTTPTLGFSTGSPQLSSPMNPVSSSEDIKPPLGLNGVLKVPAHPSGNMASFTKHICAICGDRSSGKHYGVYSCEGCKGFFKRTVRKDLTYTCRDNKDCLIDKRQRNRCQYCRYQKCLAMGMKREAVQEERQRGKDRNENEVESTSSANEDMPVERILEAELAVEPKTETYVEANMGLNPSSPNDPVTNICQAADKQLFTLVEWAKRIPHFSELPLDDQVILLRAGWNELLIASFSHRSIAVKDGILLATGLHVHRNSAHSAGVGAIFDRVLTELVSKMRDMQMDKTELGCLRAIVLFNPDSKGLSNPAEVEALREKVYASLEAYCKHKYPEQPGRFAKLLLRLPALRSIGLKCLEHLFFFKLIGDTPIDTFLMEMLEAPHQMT
Steroid hormone receptor ERR1 (Homo sapiens), sequence (P11474 whole entry, looked up, the tested form may be a part): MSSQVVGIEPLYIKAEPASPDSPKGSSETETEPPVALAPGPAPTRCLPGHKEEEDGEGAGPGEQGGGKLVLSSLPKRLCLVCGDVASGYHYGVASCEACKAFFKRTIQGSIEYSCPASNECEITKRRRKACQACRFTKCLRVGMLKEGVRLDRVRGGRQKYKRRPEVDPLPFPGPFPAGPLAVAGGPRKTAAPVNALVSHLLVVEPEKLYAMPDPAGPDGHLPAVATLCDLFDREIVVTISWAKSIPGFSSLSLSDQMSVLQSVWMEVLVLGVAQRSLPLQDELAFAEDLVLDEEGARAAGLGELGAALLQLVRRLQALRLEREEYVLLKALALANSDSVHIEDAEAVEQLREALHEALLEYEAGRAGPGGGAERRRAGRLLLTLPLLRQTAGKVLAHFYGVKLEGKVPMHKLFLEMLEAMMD
human Retinoic Acid Receptor beta (RARb), RARB (gene 5915), sequence (P10826 whole entry, looked up, the tested form may be a part): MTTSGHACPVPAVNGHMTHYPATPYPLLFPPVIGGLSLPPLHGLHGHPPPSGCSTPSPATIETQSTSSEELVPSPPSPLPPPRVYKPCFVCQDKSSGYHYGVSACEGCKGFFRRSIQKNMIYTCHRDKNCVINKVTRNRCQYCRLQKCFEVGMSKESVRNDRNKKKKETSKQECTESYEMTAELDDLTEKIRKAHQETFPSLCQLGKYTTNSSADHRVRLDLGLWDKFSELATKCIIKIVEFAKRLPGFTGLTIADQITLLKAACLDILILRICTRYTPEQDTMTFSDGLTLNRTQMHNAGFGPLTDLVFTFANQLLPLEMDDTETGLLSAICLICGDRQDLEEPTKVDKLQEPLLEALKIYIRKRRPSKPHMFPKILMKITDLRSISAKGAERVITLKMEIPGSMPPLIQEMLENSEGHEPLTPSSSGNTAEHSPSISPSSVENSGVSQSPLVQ
Peroxisome proliferator-activated receptor gamma (Homo sapiens), sequence (P37231 whole entry, looked up, the tested form may be a part): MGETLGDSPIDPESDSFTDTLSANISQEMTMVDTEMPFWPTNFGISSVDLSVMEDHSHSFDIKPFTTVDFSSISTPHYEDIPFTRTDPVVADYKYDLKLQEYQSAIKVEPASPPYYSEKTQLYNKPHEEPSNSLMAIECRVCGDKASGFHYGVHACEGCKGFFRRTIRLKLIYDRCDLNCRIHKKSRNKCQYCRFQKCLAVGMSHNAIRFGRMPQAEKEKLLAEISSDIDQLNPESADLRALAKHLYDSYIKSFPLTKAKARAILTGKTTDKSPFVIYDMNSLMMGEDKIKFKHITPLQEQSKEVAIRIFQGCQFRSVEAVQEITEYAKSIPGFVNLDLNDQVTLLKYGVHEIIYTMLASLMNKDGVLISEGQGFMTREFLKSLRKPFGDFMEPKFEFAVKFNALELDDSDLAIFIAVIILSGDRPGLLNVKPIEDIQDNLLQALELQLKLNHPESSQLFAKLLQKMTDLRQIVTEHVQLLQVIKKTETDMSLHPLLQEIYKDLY

CCCCCCCCCCCCCCCCCC[N+](C)(C)C
inactive: [1] | [8] | [10]
active: [2] 33.8 µM | [3] 15.7 µM | [4] 34.4 µM | [5] 5 µM | [6] 1.34 µM | [7] 3.45 µM | [9] 9.22 µM

Cc1ccnc(N)c1
inactive: [3] | [11]

CCCCNC(N)=O
inactive: [2]

CCCCCCC1CCCC(=O)O1 (centres undefined)
inactive: [2] | [12]

CCC(=O)OCc1ccc(OC)cc1
inactive: [4]

CCc1cc(C(N)=S)ccn1
inactive: [11]

C=CCOCC(CC)(CO)COCC=C
inactive: [12]

O=C(CC(C(=O)OC1CCCCC1)S(=O)(=O)O)OC1CCCCC1 (centres undefined)
inactive: [13] | [14] | [15] | [16] | [17] | [18] | [19] | [20]

O=C1NC(=O)C2CC=CCC12 (centres undefined)
inactive: [4] | [13] | [14] | [16] | [19] | [20] | [12]

Cc1cc(O)cc(C)c1Cl
inactive: [4] | [15] | [16] | [17] | [18] | [11]
active: [13] 25 µM | [14] 31.6 µM | [19] 3.98 µM | [20] 8.88 µM

Cc1cc(-n2nc3ccc(Cl)cc3n2)c(O)c(C(C)(C)C)c1
inactive: [3] | [5] | [6] | [7] | [8] | [9] | [10]

CCCCC(CC)COC(=O)CS (centres undefined)
inactive: [2]
active: [15] 50 µM | [16] 16 µM

O=C1NC(=O)[C@@H]2CC=CC[C@H]12
inactive: [2]

Cc1cc2nc3c(=O)[nH]c(=O)nc-3n(C[C@H](O)[C@H](O)[C@H](O)CO)c2cc1C
active: [13] 11.8 µM | [14] 24.1 µM | [16] 11 µM | [12] 47 µM
inactive: [20]

C=CCOC(=O)C(=C)C
inactive: [2] | [4] | [12]

C=C(C)C(=O)OCCCCCC
inactive: [1]

CN(C)Cc1cc(C(C)(C)C)c(O)c(C(C)(C)C)c1
inactive: [5] | [6] | [7] | [8] | [9] | [10]
active: [6] 1.56 µM | [10] 5.92 µM

CCC(C)(CCC(C)C)C(=O)O (centres undefined)
inactive: [2] | [3] | [19] | [20] | [12]

CCCOCCC
inactive: [1] | [3] | [4]

CCCC(=O)OC/C=C(\C)CCC=C(C)C
inactive: [1]
active: [12] 68.8 µM

CCOC(=O)CC(=O)OCC
inactive: [4] | [16] | [19]

O=C(c1ccccc1)c1ccccc1O
inactive: [2] | [14] | [17] | [18] | [19] | [20]
active: [13] 50 µM | [12] 76.9 µM

CCCCCCC1CCC(=O)O1 (centres undefined)
inactive: [1] | [2] | [3] | [4] | [14] | [17] | [18] | [19] | [20]

COC(OC)C(C)c1ccccc1 (centres undefined)
active: [12] 20.7 µM
inactive: [1]

c1ccc(CNc2ncnc3nc[nH]c23)cc1
inactive: [4] | [13] | [14] | [19] | [20] | [11]
